Screens deposited in PubChem BioAssay by Broad Institute.
Only some compounds are listed: those with a hit (about 1.2% of all), similar ones and a draw of the others.
Yp Topo-I inh: Y. pestis Topo-I inhibition via cleavage products. Y. pestis Topo-I cleavage product accumulation, plate reader. activity, % at 10 µM. hit rate 0.064% among 360,000. AID 504884; in the data active = activity above about 50%, passing the limit was not always enough; inconclusive = no clear call, values can overlap the other calls
FadD28 binding: inhibitors of Mycobacterium tuberculosis FadD28 bisubstrate binding. FadD28 bisubstrate probe binding, fluorescence polarization. inhibition, % at 12.5 µM. hit rate 0.22% among 360,000; in the data active = inhibition above about 8.5%, passing the limit was not always enough; inconclusive = no clear call, values can overlap the other calls
PrP UTR inh: suppresses PrP 5' UTR mRNA reporter expression; inhibition, % (test concentration not listed); cell-based PrP 5' UTR mRNA reporter, plate reader; hit rate 0.35% among 340,000; AID 488862; in the data active = inhibition above about 52%; also: 0 = median of the neutral control wells
Mtb BioA inh: inhibitors of Mycobacterium tuberculosis BioA enzyme. purified M. tuberculosis BioA enzyme, plate reader. inhibition, % at 9.99 µM. hit rate 0.096% among 360,000; in the data active = inhibition above about 40%; inconclusive = no clear call, values can overlap the other calls
PfHsp40 yeast: restores yeast growth despite PfHsp40 toxicity; S. cerevisiae expressing PfHsp40, growth rescue, ATP luminescence; AID 504582; hit rate 0.68% among 340,000; growth rescue, % at 12.5 µM; in the data active = growth rescue above about 28%, passing the limit was not always enough; inconclusive = no clear call, values can overlap the other calls;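 also: yeast W303a lacking pdr1 and pdr3 grown in galactose medium; growth measured after three days at 30 °C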
TcdB inh: inhibitors of Clostridioides difficile toxin B glycohydrolase; TcdB glycohydrolase enzymatic assay, plate reader; inhibition, % at 9.99 µM; hit rate 0.24% among 350,000; in the data active = inhibition above about 10%
Active calls of the source: *; u = inconclusive; x = not tested or not shown; + = active, no number; ! = not active in a repeat.

SMILES | Yp Topo-I inh | FadD28 binding | PrP UTR inh | Mtb BioA inh | PfHsp40 yeast | TcdB inh
CO[C@@H]1CN(C)C(=O)c2cc(NC(C)=O)ccc2OC[C@H](C)N(Cc2ccccc2C(=O)O)C[C@H]1C | x | x | x | -3 | x | 0
O=C(O)c1cccc2c3c([nH]c12)CCCC3 | -6 | -2 | -17 | -1 | 128* | 0
CC(NCCN(C)C)C1CCC2C3CCc4cc(O)ccc4C3CCC12C (stereo not given) | 4 | -5 | -20 | x | 63* | 7
CC(=O)c1ccc(NC(=O)CNCC(c2ccccc2)N(C)C)cc1 (stereo not given) | -3 | -1 | -9 | x | u | 15*
COc1ccc(OCCc2nnc(N)s2)cc1 | 7 | -5 | -16 | -2 | -1 | x
CS(=O)(=O)Nc1ccc2c(c1)[C@H]1C[C@@H](CC(=O)NCc3ccc(-c4ccccc4)cc3)O[C@H](CO)[C@H]1O2 | x | x | x | 3 | x | x
O=C(c1ccc(Cl)c(Cl)c1)N1CCN(c2ccccn2)CC1 | 12 | -2 | -16 | 1 | 1 | -1
NC(=O)CCN(C(=O)c1cccc(S(=O)(=O)N2CCc3ccccc32)c1)c1ccccc1 | 24 | -4 | -14 | 3 | 47* | 1
COc1cccc(/C=N/NC(=O)c2cc(-c3cccn3C)n[nH]2)c1O | -8 | -1 | 12 | x | 160* | -1
CO[C@@H]1CN(C)C(=O)c2ccc(NC(=O)C3CCC3)cc2OC[C@@H](C)N(Cc2ccncc2)C[C@@H]1C | x | x | x | -2 | x | 0
O=C(O)CSC(C(=O)Nc1ccc(C(F)(F)F)cc1)c1ccccc1 (stereo not given) | -1 | 10* | -8 | 0 | 0 | x
COc1cc(C=NNc2ccc(S(=O)(=O)Nc3ccccc3C(=O)O)cc2[N+](=O)[O-])ccc1O | -12 | 50* | -10 | 10 | 10 | 0
O=C(O)CCCN1C(=O)/C(=C/C=C/c2ccco2)SC1=S | -18 | 19* | -10 | x | 2 | -1
C[C@@H]1CN([C@H](C)CO)C(=O)c2cc(NC(=O)Cc3ccccc3)ccc2O[C@@H](C)CCCCO[C@@H]1CN(C)C(=O)c1ccncc1 | x | x | x | -4 | x | -1
Cc1cc(C(=O)NNC(=O)c2ccc(Cl)cc2)c2ccccc2n1 | 2 | 0 | -19 | 0 | 65* | 0
CN(C)CCCNc1cc(C(C)(C)C)nc2c(-c3ccc(Cl)cc3)cnn12 | -7 | -5 | -5 | 1 | 44* | 5
COc1ccccc1-c1ccc([C@H]2[C@@H](C#N)N(C(=O)C3CCOCC3)[C@H]2CO)cc1 | x | x | x | 1 | x | 1
Cc1ccc(NC(=S)NNc2ccc([N+](=O)[O-])cc2S(=O)(=O)Nc2ccccc2C(=O)O)cc1C | -21 | 1 | 7 | 3 | 1 | x
O=c1c(O)c(-c2ccccc2)oc2ccccc12 | 2 | -4 | -27 | -1 | 219* | 1
Cc1ccc2oc(-c3ccccc3)c(C(=O)O)c(=O)c2c1 | -15 | -4 | -106 | 1 | 444* | x
COc1ccc(CN2CCN(c3ccc(F)cc3)CC2)c(OC)c1OC | -5 | -3 | -25 | x | 0 | x
O=C(N[C@H]1CC[C@H](CCNS(=O)(=O)Cc2ccccc2)O[C@@H]1CO)c1cnccn1 | x | x | x | -1 | x | -3
CCOC(=O)c1ccc(N=c2sc(C(=O)OC)cc(=O)n2CCCN2CCOCC2)cc1 | 26 | -3 | -21 | 0 | 1 | 11*!
CC(C)NC(=O)N(C)C[C@H]1Oc2ccc(NC(=O)Nc3cccc4ccccc34)cc2C(=O)N([C@@H](C)CO)C[C@H]1C | x | x | x | 1 | x | 1
COc1ccc(CCNc2nc(C)c(C(C)=O)s2)cc1OC | -1 | -1 | -19 | 81* | 0 | x
SMILES | Yp Topo-I inh | FadD28 binding | PrP UTR inh | Mtb BioA inh | PfHsp40 yeast | TcdB inh
C[C@H](CO)N1C[C@H](C)[C@H](CN(C)C(=O)c2ccncc2)OCCCC[C@H](C)Oc2ccc(NC(=O)CCCCCC(=O)Nc3ccccc3N)cc2C1=O | x | x | x | -4 | x | 0
COc1ccc(S(=O)(=O)Nc2cccc3c2O[C@@H](CN(C)Cc2ccc(Cl)c(Cl)c2)[C@H](C)CN([C@@H](C)CO)C3=O)cc1 | x | x | x | 0 | x | x
O=C(N/N=C/c1ccncc1)c1sc2ccccc2c1Cl | -6 | 0 | 7 | -3 | -1 | 7
Cc1ccccc1C(=O)NNC(=S)NC(=O)c1ccc(Cl)cc1Cl | -9 | 2 | -32 | x | 395* | 1
COC(=O)CSc1n[nH]c(=S)s1 | -8 | -1 | -31 | -1 | 0 | 1
CNC(=O)C[C@H]1CC[C@@H]2[C@@H](COc3ccc(NS(=O)(=O)c4ccccc4C)cc3C(=O)N2C)O1 | x | x | x | 0 | x | 7
O=C(Nc1ccc(F)cc1)N1C[C@H]2[C@@H](c3ccccc31)[C@H](CO)N2C(=O)Cc1ccccc1 | x | x | x | 1 | x | 1
Cc1nc2ccc(C(=O)NCc3ccc4c(c3)OCO4)cc2s1 | -10 | 1 | -10 | x | 589* | 1
CCOC(=O)C1SC2(C(F)F)CC1(O)c1c(c(OC)c3occc3c1OC)O2 (stereo not given) | 8 | -2 | -22 | -1 | 38* | x
COc1ccc2c3c(n(C)c2c1)[C@H](CO)N(C(=O)c1cccnc1)CC31CCN(C(=O)c2cccnc2)CC1 | x | x | x | x | x | 1
CC(C)NC(=O)N1[C@H](CO)[C@@H](c2ccccc2)[C@H]1CNC(=O)CN(C)C | x | x | x | 2 | x | x
COc1ccc(CN2CCN(C(=O)C3CC(=O)N(C4CCCCCC4)C3)CC2)c(OC)c1OC (stereo not given) | 74* | -1 | -5 | -1 | 5 | x
CC(C)(C)S(=O)N1Cc2cc(C(=O)NCc3ccc4c(c3)OCO4)nc(-c3cccc(C#CCC4CCCC4)c3)c2[C@@H]1CCO (stereo not given in full) | x | x | x | x | x | -4
CNC[C@H]1Oc2ccc(NC(=O)Cc3cn(C)c4ccccc34)cc2CC(=O)N([C@H](C)CO)C[C@H]1C | x | x | x | -1 | x | 1
COc1ccc(S(=O)(=O)N2CCC[C@H]2C(=O)N2CCC[C@H]2C(=O)NCc2ccncc2)cc1C | x | x | x | x | x | 10*
CCc1cccc2c(C(=O)CN3C(=O)NC(C)(c4cccc5ccccc45)C3=O)c[nH]c12 (stereo not given) | -5 | 19* | -22 | x | 1 | 1
Cc1ccc(SCCNC(=S)Nc2ccccc2)cc1 | 2 | -2 | -8 | -2 | 12 | x
COc1ccc(CN(C)C[C@H]2OCCCC[C@@H](C)Oc3ccc(NC(=O)C4CCCCC4)cc3C(=O)N([C@@H](C)CO)C[C@@H]2C)cc1 | x | x | x | 0 | x | 1
O=C(CSc1ccc(-c2ccco2)nn1)N1CCCC1 | 6 | -3 | -26 | 0 | 0 | 1
CNC(=O)C[C@H]1CC[C@@H]2[C@@H](COc3ccc(NC(=O)c4cccc(OC)c4)cc3C(=O)N2C)O1 | x | x | x | -4 | x | 12*
